One experiment deals with Plasmodium falciparum. The experiment in a line: GSK_TCMDC: Inhibition of Plasmodium falciparum 3D7 in whole red blood cells, using parasite LDH activity as an index of growth. Test compounds present at 2uM. The format is functional.
As for `COc1ccc2[nH]c(C)cc(=NN=Cc3cccc(F)c3)c2c1`, the Inhibition is 100%.
The same measure, in the same setting: the figure for `O=C(c1ccc(-c2cccc(-c3nc4cc(F)ccc4[nH]3)c2)cc1)N1CCCCC1CN1CCC(O)C1` (stereo not given) is 91%.
Same read-out and setting: the figure for `CCCCNC(=O)[C@@H]1CCCN1C(=O)c1ccc(O)c(-c2ccc(Cl)c(Cl)c2)c1` is 98%.
Compound `Cc1ccc(C)c2sc(N3CCN(C(=O)c4ccc([N+](=O)[O-])o4)CC3)nc12` came in with an Inhibition of 96%.
On the same count and under the same terms, the figure for `Cc1ccc(C)c2sc(N(CCCn3ccnc3)C(=O)C=Cc3cccs3)nc12.Cl` is 100%; for `CC(c1cccc(S(=O)(=O)NCc2cccc(C(F)(F)F)c2)c1)N1CCC(N2CCCCC2)CC1` (stereo not given) it is 99%.
`Cc1ccccc1C(O)CNc1ccnc(Nc2cccc(C#N)c2)n1` (stereo not given): the Inhibition is given as 94%.
Still for that read-out and setting: the figure for `CCC1(C)CC(CCNCc2ccccc2O)(c2ccccc2OC)CCO1.Cl` (stereo not given) is 94%; for `Cc1c(F)cc(C(=O)NC2CC2)cc1-c1ccc2c(cnn2S(=O)(=O)c2ccc(F)c(F)c2)c1` it is 91%; for `Fc1cccc(CNc2ncc(-c3ccsc3)c(-c3nccs3)n2)c1` it is 91%.
In turn, `CO/C(=C\C=C/c1cc2cc(Cl)c(Cl)cc2[nH]1)C(=O)NC1CC(C)(C)N(C)C(C)(C)C1` displayed an Inhibition of 93%.
Turning to `NC(=O)C1CCN(Cc2ccc(-c3cccc(-c4nc5cc(F)ccc5[nH]4)c3)cc2)CC1.O=C(O)C(F)(F)F`, the Inhibition came to 90%.
On the same count and under the same terms, the figure for `CNc1ccc(CNCc2cccc(-c3ccc(-c4nc5ccccc5[nH]4)s3)c2)cc1.O=C(O)C(F)(F)F` is 100%.
`CC12CCC(C(=O)N(CC(O)Cn3c4ccc(Cl)cc4c4cc(Cl)ccc43)C1=O)C2(C)C` (stereo not given): the Inhibition is reported as 100%.
As to `Br.CCOc1ccc(CCCON2C(=N)N=C(N)NC2(C)C)cc1`, the Inhibition was found to be 93%.
On the same count and under the same terms, the figure for `N#Cc1cccc(NC(=O)C2=C(CCc3ccc4c(c3)OCO4)NC(=O)NC2c2cccc(C#N)c2)c1` (stereo not given) is 96%; for `CC1CCN(C(=O)C(Cc2c[nH]c3ccccc23)NS(=O)(=O)c2ccc(Cl)cc2)CC1` (stereo not given) it is 100%; for `CCc1ccc(NC(=O)c2cccc(CN3CCCN(Cc4ccc(OC)cc4)CC3)c2)cc1.O=C(O)C(F)(F)F` it is 97%.
On to `O=C(O)C(F)(F)F.O=[N+]([O-])c1cccc(CNCC2CCN(Cc3ccc(O)cc3)CC2)c1`, for which the Inhibition came out at 98%.
The same measure, in the same setting: the figure for `O=C(c1cccc(-c2ccc(-c3nc4cc(F)ccc4[nH]3)s2)c1)N1CCCCC1CN1CCC(O)C1` (stereo not given) is 100%; for `CCCCCCCCS(=O)(=O)NCCCC1CCN(CCCCCNC(=O)C=Cc2ccc(Cl)c(Cl)c2)CC1` it is 91%.
`COc1ccc2ncc(F)c(NC(=O)C3CCC(NCc4cc5c(F)cccc5[nH]4)CC3)c2n1.Cl` (stereo not given): the Inhibition is on record as 91%.
On the same count and under the same terms, the figure for `OC1(c2ccc(Br)cc2)CCN(C2CCN(Cc3ccccc3)CC2)CC1` is 100%; for `COc1ccc(Nc2nccc(-c3ccc4c(-c5ccsc5)cnc(N)c4c3)n2)cc1` it is 100%.
Compound `COc1ccc(NC(=O)/C=C/c2ccccc2Cl)cc1OCCN1CCC(c2nc3ccccc3[nH]2)CC1.Cl` returned an Inhibition of 92%.
`Fc1ccc2cc(C=Cc3ccncc3)[nH]c2c1` yielded an Inhibition of 100%.
On the same count and under the same terms, the figure for `CC(C)(C)c1nn(-c2ccccc2)c2[nH]c(=O)c(CNCCc3ccccc3)cc12` is 94%.
Same read-out and setting: to `CC(Cc1ccc(CN2CCN(Cc3ccccc3)CC2)cc1)NCC(O)c1cccc(C(F)(F)F)c1.Cl` (stereo not given) belongs 97%; to `O=C(Cc1ccc(NC(=O)c2ccc(O)c(-c3ccc(Cl)c(Cl)c3)c2)cc1)NCc1cccc(C(F)(F)F)c1`, 95%.
As to `Br.Cc1ccc2ccccc2c1CCCON1C(=N)N=C(N)NC1(C)C`, the Inhibition came out at 95%.
For the compound `N=C1NC(=O)C(=Cc2cn(-c3ccccc3)nc2-c2cccc(S(=O)(=O)N3CCCC3)c2)S1`, the Inhibition is 85%.
The same measure, in the same setting: the figure for `CC(C)Cn1cc(C2CCN(CCN3CCC(CNC(=O)c4ccc(-c5ccc(C#N)cc5)cc4)CC3)CC2)c2ccccc21` is 100%; for `CCCCCN1CCC(NC(=O)c2ccc(C(=O)Nc3ccc(C(C)C)cc3)cc2)C1.O=C(O)C(F)(F)F` (stereo not given) it is 95%.
Turning to `CCOc1cc(Cc2cnc(N)nc2N)cc(OCC)c1-n1cccc1` [EPIROPRIM], the Inhibition was 98%.
Same read-out and setting: to `COc1ccc2c(NN=Cc3ccccc3F)ccnc2c1` belongs 98%; to `Cc1sc(C)c(C(F)(F)F)c1CNCCCNc1cc(=O)c2ccccc2[nH]1.Cl`, 96%; to `Cc1cccc(Oc2cccc3[nH]nc(N)c23)c1`, 85%.
The same measure, in the same setting: the figure for `O=S(=O)(c1ccccc1)C1CC1` is 89%; for `Cc1cnc2ccc(NS(=O)(=O)c3sc4ccc(Cl)cc4c3C)cc2c1N1CCNCC1.Cl` it is 99%.
In turn, `COc1ccc(C2CCN(CCN3CCC(NC(=O)c4ccc(-c5cccc(C(F)(F)F)c5C(F)(F)F)cc4)CC3)CC2)c(OC)c1` displayed an Inhibition of 100%.

In the next experiment the test system is Plasmodium falciparum. Put plainly: GSK_TCMDC: Inhibition of Plasmodium falciparum Dd2 in whole red blood cells, using parasite LDH activity as an index of growth. Test compounds present at 2uM. The format is functional.
`COc1ccc2[nH]c(C)cc(=NN=Cc3cccc(F)c3)c2c1` came in with an Inhibition of 100%.
On the same count and under the same terms, to `O=C(c1ccc(-c2cccc(-c3nc4cc(F)ccc4[nH]3)c2)cc1)N1CCCCC1CN1CCC(O)C1` (stereo not given) belongs 0%.
On the same count and under the same terms, to `CCCCNC(=O)[C@@H]1CCCN1C(=O)c1ccc(O)c(-c2ccc(Cl)c(Cl)c2)c1` belongs 92%; to `Cc1ccc(C)c2sc(N3CCN(C(=O)c4ccc([N+](=O)[O-])o4)CC3)nc12`, 89%.
Consider `Cc1ccc(C)c2sc(N(CCCn3ccnc3)C(=O)C=Cc3cccs3)nc12.Cl`, for which the Inhibition worked out at 93%.
Same read-out and setting: to `CC(c1cccc(S(=O)(=O)NCc2cccc(C(F)(F)F)c2)c1)N1CCC(N2CCCCC2)CC1` (stereo not given) belongs 35%; to `Cc1ccccc1C(O)CNc1ccnc(Nc2cccc(C#N)c2)n1` (stereo not given), 12%; to `CCC1(C)CC(CCNCc2ccccc2O)(c2ccccc2OC)CCO1.Cl` (stereo not given), 93%.
The same measure, in the same setting: the figure for `Cc1c(F)cc(C(=O)NC2CC2)cc1-c1ccc2c(cnn2S(=O)(=O)c2ccc(F)c(F)c2)c1` is 76%.
`Fc1cccc(CNc2ncc(-c3ccsc3)c(-c3nccs3)n2)c1` registered an Inhibition of 85%.
`CO/C(=C\C=C/c1cc2cc(Cl)c(Cl)cc2[nH]1)C(=O)NC1CC(C)(C)N(C)C(C)(C)C1` came in with an Inhibition of 34%.
On the same count and under the same terms, the figure for `NC(=O)C1CCN(Cc2ccc(-c3cccc(-c4nc5cc(F)ccc5[nH]4)c3)cc2)CC1.O=C(O)C(F)(F)F` is 3%; for `CNc1ccc(CNCc2cccc(-c3ccc(-c4nc5ccccc5[nH]4)s3)c2)cc1.O=C(O)C(F)(F)F` it is 77%; for `CC12CCC(C(=O)N(CC(O)Cn3c4ccc(Cl)cc4c4cc(Cl)ccc43)C1=O)C2(C)C` (stereo not given) it is 99%.
The compound `Br.CCOc1ccc(CCCON2C(=N)N=C(N)NC2(C)C)cc1` registered an Inhibition of 93%.
The same measure, in the same setting: the figure for `N#Cc1cccc(NC(=O)C2=C(CCc3ccc4c(c3)OCO4)NC(=O)NC2c2cccc(C#N)c2)c1` (stereo not given) is 47%; for `CC1CCN(C(=O)C(Cc2c[nH]c3ccccc23)NS(=O)(=O)c2ccc(Cl)cc2)CC1` (stereo not given) it is 99%; for `CCc1ccc(NC(=O)c2cccc(CN3CCCN(Cc4ccc(OC)cc4)CC3)c2)cc1.O=C(O)C(F)(F)F` it is 0%.
Compound `O=C(O)C(F)(F)F.O=[N+]([O-])c1cccc(CNCC2CCN(Cc3ccc(O)cc3)CC2)c1` yielded an Inhibition of 5%.
`O=C(c1cccc(-c2ccc(-c3nc4cc(F)ccc4[nH]3)s2)c1)N1CCCCC1CN1CCC(O)C1` (stereo not given) showed an Inhibition of 85%.
Same read-out and setting: to `CCCCCCCCS(=O)(=O)NCCCC1CCN(CCCCCNC(=O)C=Cc2ccc(Cl)c(Cl)c2)CC1` belongs 26%.
On the same count and under the same terms, the figure for `COc1ccc2ncc(F)c(NC(=O)C3CCC(NCc4cc5c(F)cccc5[nH]4)CC3)c2n1.Cl` (stereo not given) is 29%.
On the same count and under the same terms, the figure for `OC1(c2ccc(Br)cc2)CCN(C2CCN(Cc3ccccc3)CC2)CC1` is 18%.
`COc1ccc(Nc2nccc(-c3ccc4c(-c5ccsc5)cnc(N)c4c3)n2)cc1`: the Inhibition amounted to 98%.
Same read-out and setting: to `COc1ccc(NC(=O)/C=C/c2ccccc2Cl)cc1OCCN1CCC(c2nc3ccccc3[nH]2)CC1.Cl` belongs 16%; to `Fc1ccc2cc(C=Cc3ccncc3)[nH]c2c1`, 89%; to `CC(C)(C)c1nn(-c2ccccc2)c2[nH]c(=O)c(CNCCc3ccccc3)cc12`, 90%.
Turning to `CC(Cc1ccc(CN2CCN(Cc3ccccc3)CC2)cc1)NCC(O)c1cccc(C(F)(F)F)c1.Cl` (stereo not given), the Inhibition was 98%.
On the same count and under the same terms, the figure for `O=C(Cc1ccc(NC(=O)c2ccc(O)c(-c3ccc(Cl)c(Cl)c3)c2)cc1)NCc1cccc(C(F)(F)F)c1` is 28%; for `Br.Cc1ccc2ccccc2c1CCCON1C(=N)N=C(N)NC1(C)C` it is 97%; for `N=C1NC(=O)C(=Cc2cn(-c3ccccc3)nc2-c2cccc(S(=O)(=O)N3CCCC3)c2)S1` it is 68%.
On the same count and under the same terms, to `CC(C)Cn1cc(C2CCN(CCN3CCC(CNC(=O)c4ccc(-c5ccc(C#N)cc5)cc4)CC3)CC2)c2ccccc21` belongs 98%; to `CCCCCN1CCC(NC(=O)c2ccc(C(=O)Nc3ccc(C(C)C)cc3)cc2)C1.O=C(O)C(F)(F)F` (stereo not given), 17%.
Still for that read-out and setting: to `CCOc1cc(Cc2cnc(N)nc2N)cc(OCC)c1-n1cccc1` [EPIROPRIM] belongs 0%; to `COc1ccc2c(NN=Cc3ccccc3F)ccnc2c1`, 99%; to `Cc1sc(C)c(C(F)(F)F)c1CNCCCNc1cc(=O)c2ccccc2[nH]1.Cl`, 43%.
Turning to `Cc1cccc(Oc2cccc3[nH]nc(N)c23)c1`, the Inhibition is listed as 0%.
`O=S(=O)(c1ccccc1)C1CC1` had an Inhibition of 65%.
Still for that read-out and setting: to `Cc1cnc2ccc(NS(=O)(=O)c3sc4ccc(Cl)cc4c3C)cc2c1N1CCNCC1.Cl` belongs 0%; to `COc1ccc(C2CCN(CCN3CCC(NC(=O)c4ccc(-c5cccc(C(F)(F)F)c5C(F)(F)F)cc4)CC3)CC2)c(OC)c1`, 61%.

For orientation: Inhibition means the drop in the measured response relative to a control, in per cent. The low end stands for little suppression, the high end for strong suppression.
